# Experimental data from PubChem BioAssay (NCATS).
# Inconclusive results are not listed. Calls of active or inactive are those of the source. Calls come from the whole dose curve. Square brackets hold non-standard residues; d marks the D form. Peptide text beside a SMILES is read from it.
# Experiment: Primary qHTS to identify inhibitors of SARS-CoV-2 cell entry (AID 1645846); note: nearly all actives have a fitted effect of over 45% in size
# Conditions: SARS-CoV-2 pseudovirus cell entry assay, luminescence; activity change, negative = inhibition: at 57.1 µM (top of the series) unless noted
# Description: Assay Provider: Wei Zheng, Ph.D.
# National Center for Advancing Translational Sciences, National Institute of Health, Rockville, MD.
# SARS-CoV-2 spike protein, within the viral envelope, mediates viral attachment and infection of host cells. The SARS-CoV-2 spike protein specifically binds to the host receptor ACE2 (Angiotensin-converting enzyme 2). This interaction promotes endocytosis of the viral particle, additional events lead to viral-host cell membrane fusion and release of the viral contents, allowing viral replication.
# While SARS-CoV-2 requires BSL-3 facilities for live virus work, pseudotyped partices (PP) that incorporate SARS-CoV-2 spike proteins without replication elements could facilitate studies on viral entry mechanisms in a BSL-2 setting. This PP cell entry assay could also enable screening of small molecule compound libraries in BSL-2 setting to identify inhibitors of SARS-CoV-2 cell entry.
# PROTOCOL TABLE (format as described by Inglese J, Shamu CE and Guy RK. 2007)
# SEQUENCE No. (e.g., 1, 2, 3, etc.); […] (e.g., Cells, Incubation, Reagent, etc.); VALUE and DESCRIPTION.
# 1. Cells. Seed 1500 HEK293-ACE2 cells (Expi293F with stable expression of human ACE2) in 2 uL/well media (DMEM, 10% FBS, 1x L-glutamine, 1x Pen/Strep, 1 ug/ml puromycin) in white 1536-well assay plates (Greiner #782073).
# 2. Incubation. Incubate at 37C with 5% CO2 overnight (~16 h).
# 3. Compounds. Dispense 23 nL/well compounds in DMSO via pin transfer.
# 4. Incubation. Incubate for 1 hr at 37C 5% CO2.
# 5. Reagent. Dispense 2 uL/well of SARS-CoV-2-S pseudotyped particles. [a] PPs are produced with murine leukemia virus pseudotyping. [b] SARS-CoV-2-S is Wuhan-Hu-1 sequence (BEI #NR-52420) with C-terminal 19 amino acid truncation.
# 6. Centrifuge. […]
# 7. Incubation. Incubate at for 48 hr at 37C 5% CO2
# 8. Centrifuge. Remove supernatant with gentle centrifugation using a Blue Washer (BlueCat Bio).
# 9. Reagent. Dispense 4 uL/well of Bright-Glo Luciferase detection reagent (Promega #E2620).
# 10. Incubation. Incubate for 5 min at room temperature.
# 11. Detection. Read luminescence signal (Viewlux plate reader, PerkinElmer). Data was normalized with wells containing SARS-CoV-2-S PP as 100%, and wells containing bald PP (no fusion protein) as 0%.
# Potency is the fitted concentration of half-maximal effect.
SMILES,outcome,"activity change, negative = inhibition",Potency
Cc1ccc(Nc2cc(N[C@@H]3CCCC[C@@H]3N)nnc2C(N)=O)nc1C,inactive,,
Cc1ccc(-c2ccc3ncc4c(c3n2)n(C2CCN(C(=O)[C@H](C)O)CC2)c(=O)n4C)cn1,,-95.8%,
CC1(C)C[C@H]1C(=O)N/C(=C\CCCCSC[C@@H](N)C(=O)O)C(=O)O,,-28.6%,
O=C(Nc1cnn2ccc(N3CCC[C@@H]3c3cc(F)ccc3F)nc12)N1CC[C@H](O)C1,inactive,,
C[C@]12CCC3=C4CCC(=O)C=C4CC[C@H]3[C@@H]1CC[C@@]2(O)CC#N,,-3.65%,
CC=CC1=C(C(=O)O)N2C(=O)[C@@H](NC(=O)[C@H](N)c3ccc(O)cc3)[C@H]2SC1,inactive [at 27.1 µM],,
C/C=C/C[C@@H](C)C(=O)[C@H]1C(=O)N[C@@H](C(C)C)C(=O)N(C)CC(=O)N(C)[C@@H](CC(C)C)C(=O)N[C@@H](C(C)C)C(=O)N(C)[C@@H](CC(C)C)C(=O)N[C@@H](C)C(=O)N[C@H](C)C(=O)N(C)[C@@H](CC(C)C)C(=O)N(C)[C@@H](CC(C)C)C(=O)N(C)[C@@H](C(C)C)C(=O)N1C,,-14.4% [at 27.1 µM],
Cc1cc(Nc2ncc(Cl)c(Nc3ccccc3S(=O)(=O)C(C)C)n2)c(OC(C)C)cc1C1CCNCC1,,-32%,
CC1(C)S[C@@H]2[C@H](N)C(=O)N2[C@@H]1C(=O)O,inactive [at 5.25 µM],,
C[C@H]1[C@H](O)[C@@H](C)/C=C/C=C/CC/C=C/C=C/C=C/C=C/C(OC2O[C@H](C)[C@@H](O)[C@H](N)[C@@H]2O)CC2O[C@](O)(CC(O)C(O)CCC(O)CC(O)CC(O)CC(=O)O[C@H]1C)CC(O)C2C(=O)O (stereo not given in full),,-22.7%,
COC(=O)/C=C/C(=O)N(O)CCCCNCc1ccc(COC(=O)Nc2cccc3ccccc23)cc1,,-27.1%,
Cc1cccc(C)c1N(CCCc1cccnc1)C(=O)C(C)N (stereo not given),,-18.9%,
CN1CCN(c2ccc(OC(F)(F)F)c(Nc3ncc4c(n3)-c3c(c(C(N)=O)nn3CCO)CC4)c2)CC1,,-77.5%,
CCCCCCCCCCCCCCCC(=O)OCC(=O)[C@@]1(O)[C@H](C)C[C@H]2[C@@H]3CCC4=CC(=O)C=C[C@]4(C)[C@@]3(F)[C@@H](O)C[C@@]21C,,3.26%,
CCc1cc2c(c(OCC(F)(F)F)c(C(=O)NC3CCN(C(=O)CO)CC3)n2C)c(=O)n1CC(=O)c1ccccc1,,-53.6%,
Cc1ccc(S(=O)(=O)Nc2cc(C(F)(F)F)ccc2C(=O)Nc2nc(-c3ccccc3)cs2)cc1,,,8.91 µM (active)
O=C(NCC(=O)N1CCCC1)Nc1ccc2cnccc2c1,,-15.6%,
O=C(O)c1cc(=O)c2c3nc4ccccc4oc-3cc(=O)c2[nH]1,,-16.2%,
O=P(O)(O)OC1C(OP(=O)(O)O)C(OP(=O)(O)O)C(OP(=O)(O)O)C(OP(=O)(O)O)C1OP(=O)(O)O (stereo not given),,-23.6%,
COc1ccc(-n2cnc3cc(C(=O)N4CCCCC4)ccc32)cc1,,0.509%,

SMILES,outcome,"activity change, negative = inhibition",Potency
CC(C)(C)C(=O)CN1C(=O)[C@H](NC(=O)Nc2cccc(C(=O)O)c2)CN(C2CCCCC2)c2ccccc21,,-4.52%,
C=CC(=O)Nc1cccc(Nc2nc(Nc3ccc(Oc4ccnc(C(=O)NC)c4)cc3)ncc2F)c1,,,22.4 µM (active)
CCc1ccc(N(CC(C)C)S(=O)(=O)c2ccc(OCC3CCOCC3)c(CO)c2)cc1,,-88.5%,
OB1OCc2cc(F)ccc21,,-25.6%,
C[C@H]1[C@H](O)[C@@H](C)/C=C/C=C/CC/C=C/C=C/C=C/C=C/[C@H](O[C@@H]2O[C@H](C)[C@@H](O)[C@H](N)[C@@H]2O)C[C@@H]2O[C@](O)(C[C@@H](O)[C@H](O)CC[C@@H](O)C[C@@H](O)C[C@@H](O)CC(=O)O[C@H]1C)C[C@H](O)[C@H]2C(=O)O,,-39.7%,
CSCCNc1nc(SCCC(F)(F)F)nc2c1ncn2[C@@H]1O[C@H](COP(=O)(O)OP(=O)(O)C(Cl)(Cl)P(=O)(O)O)[C@@H](O)[C@H]1O,,-28.8%,
N#Cc1ccnc(Nc2cc(C3CCN(C4COC4)CC3)cc(N3CCC(F)(F)C3)n2)c1,,,3.16 µM (active)
Cc1cc(I)ccc1Nc1c(C(=O)NOCC2CC2)cc(F)c(F)c1F,,,12.6 µM (active)
O=C(O)C(O)C(O)C(=O)O (stereo not given),,-16.3%,
CCCCc1nc2cc(/C=C/C(=O)NO)ccc2n1CCN(CC)CC,inactive,,
CC(C)[C@H](N)C(=O)O,,-17.8%,
COc1ccc(C(=O)Nc2ccccc2CCC2CCCCN2C)cc1 (stereo not given),,-20%,
c1ccc2c(-c3cnn4cc(-c5ccc(OCCN6CCOCC6)cc5)cnc34)ccnc2c1,inactive [at 27.1 µM],,
CC12C=CC(=O)NC1CCC1C2CCC2(C)C(C(=O)Nc3cc(C(F)(F)F)ccc3C(F)(F)F)CCC12 (stereo not given),,-8.68%,
CC[C@H](CC[C@@H](C)[C@H]1CC[C@H]2[C@@H]3CC=C4C[C@@H](O)CC[C@]4(C)[C@H]3CC[C@]12C)C(C)C,,-9.4%,
CCOc1nc2cccc(C(=O)O)c2n1Cc1ccc(-c2ccccc2-c2noc(=O)[nH]2)cc1,,-24.5%,
CCc1cnn2c(NCc3ccc[n+]([O-])c3)cc(N3CCCC[C@H]3CCO)nc12,,-54%,
CC(C)C[C@@H]1NC(=O)[C@@H](C(C)C)NC(=O)[C@@H]2CCCN2C(=O)[C@@H](CC(=O)O)NC(=O)[C@@H](Cc2c[nH]c3ccccc23)NC1=O (cyclo(L[dW][dD]P[dV])),,-6.47%,
NC(CC1c2ccccc2Oc2ccccc21)(C(=O)O)C1CC1C(=O)O (stereo not given),,4.33%,
O=C(NOCC(O)CO)c1ccc(F)c(F)c1Nc1ccc(I)cc1F (stereo not given),,-21.5%,
